Where “and” joins values, the source holds several entries; their conditions need not be identical. Equal entries are not always repeated. Results filed as inconclusive are left out. Calls of active or inactive are those of the source. Unless noted, calls come from the whole dose curve; as a rule, active = well fitted curve in the direction sought with a large enough effect in the repeat runs; inconclusive = weak or mixed curves; inactive = no such curve, though single readings can be large; an effect the other way counts as inactive or inconclusive.
How the values were obtained:
[1] = qHTS assay to identify small molecule agonists of the constitutive androstane receptor (CAR) signaling pathway - cell viability counter screen (AID 1224836); note: nearly all actives have a fitted effect of over 45% in size; note: potency is the fitted concentration of half-maximal effect
How it was run: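 Cells were seeded and incubated 4 hrs. Compounds were added across 15 concentrations together with PK11195 at 0.75 uM final. Plates were incubated 23 hrs at 37 C. CellTiter-Fluor was added and fluorescence measured.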

[2] = qHTS assay to identify small molecule antagonists of the constitutive androstane receptor (CAR) signaling pathway - cell viability counter screen (AID 1224837); note: nearly all actives have a fitted effect of over 45% in size; note: potency is the fitted concentration of half-maximal effect
How it was run: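 Counter screen run in HepG2-CYP2B6-hCAR cells: 4 hr settle, compound titration (15 concentrations) with 50 nM CITCO, 23 hr at 37 C/5% CO2, CellTiter-Fluor fluorescence.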

[3] = biological target: Nuclear receptor subfamily 1 group I member 3 (Homo sapiens) (UniProt Q14994); test: qHTS assay to identify small molecule antagonists of the constitutive androstane receptor (CAR) signaling pathway (AID 1224838);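 note: HepG2 cells stably expressing hCAR with CYP2B6 luciferase reporter stimulated by CITCO; nearly all actives have a fitted effect of over 40% in size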
How it was run: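 Cell line: HepG2 double-stable for hCAR and CYP2B6-2.2kb reporter. Agonist: CITCO, 50 nM final. Compounds: 15 concentrations, 24 h, 37 C. Detection: ONE-Glo luminescence.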

[4] = biological target: Nuclear receptor subfamily 1 group I member 3 (Homo sapiens) (UniProt Q14994); test: qHTS assay to identify small molecule agonists of the constitutive androstane receptor (CAR) signaling pathway (AID 1224839);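 note: HepG2 cells stably carrying human CAR and a CYP2B6 luciferase reporter; nearly all actives have a fitted effect of over 15% in size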
How it was run: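 Cells were plated and incubated 4 hrs, then dosed with compounds at 15 concentrations. PK11195 was added to 0.75 uM final. After 24 hrs at 37 C, luciferase luminescence was measured.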

[5] = qHTS assay to identify small molecule antagonists of the estrogen related receptor signaling pathway with the pleiotropic PPARgamma coactivator (PGC) from Tox21 10K library - cell viability counter screen (AID 1224840; active = well fitted cell-killing curve with a large enough effect in the repeat runs, not every such curve was filed as active; note: nearly all actives have a fitted effect of over 40% in size; note: potency is the fitted concentration of half-maximal effect)
How it was run: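 Following seeding of 2,000 PGC/ERR cells/well and 6 hours' incubation, test compounds were delivered in DMSO. The plates then sat 17.5 hours at 37 C before a fluorogenic live-cell protease reagent (CellTiter-Fluor) was read after 30 min.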

[6] = qHTS assay to identify small molecule antagonists of the estrogen related receptor signaling pathway with the pleiotropic PPARgamma coactivator (PGC) from Tox21 10K library (AID 1224841; call rule not given here; note: actives are mostly falling curves and most rising ones were filed inactive; nearly all actives have a fitted effect of over 50% in size)
How it was run: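 qHTS antagonist format: PGC/ERR cells, 2k/well, compound in DMSO by pin transfer after 6 h attachment, 18 h treatment at 37 C, One-Glo luminescence read at 30 min.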

[7] = biological target: Thyrotropin receptor (Homo sapiens) (UniProt P16473); test: qHTS assay to identify small molecule agonists of the thyroid stimulating hormone receptor (TSHR) signaling pathway (AID 1224843; calls by dose curve; note: nearly all actives have a fitted effect of over 45% in size)
How it was run: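 Steps: seed 800 TSHR-HEK293 cells per well; add test compound and hold 30 min at ambient temperature; dispense cAMP-d2 then anti-cAMP cryptate; incubate 1 h at ambient; measure fluorescence intensity.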

[8] = qHTS assay to identify small molecule agonists of the hypoxia (HIF-1) signaling pathway - cell viability counter screen (AID 1224844; calls by dose curve; note: nearly all actives have a fitted effect of over 50% in size)
How it was run: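 Cells (HRE-bla ME-180, 2,000 per well) sat 5 hrs at 37C, got compound for 17 hrs, were read for CCF4-AM FRET, and were finally lysed with CellTiter-Glo for a 30 min room-temperature luminescence read.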

[9] = qHTS assay to identify small molecule agonists of the hypoxia (HIF-1) signaling pathway (AID 1224846; active = well fitted activation curve with a large enough effect in the signal ratio in the repeat runs, not every such curve was filed as active; the % refers to the signal ratio)
How it was run: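 A low-serum medium (0.5% dialyzed FBS) holding 2,000 HRE-bla ME-180 cells per well is preincubated for 5 hrs, dosed with compounds by pintool, and kept a further 17 hrs at 37C, 5% CO2 before CCF4-AM FRET detection of beta-lactamase.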

[10] = qHTS assay to identify small molecule agonists of H2AX - cell viability counter screen (AID 1224847; calls by dose curve; note: top concentration of the series differs between compounds; nearly all actives have a fitted effect of over 30% in size)
How it was run: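 Cytotoxicity counter screen in wild-type CHO-K1 cells: a 3 hr compound treatment at 37C across 15 concentrations, followed by CellTiter-Glo luminescence to gauge viable cells.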

[11] = qHTS assay to identify small molecule antagonists of the estrogen related receptor (ERR) signaling pathway from Tox21 library (AID 1224848); note: nearly all actives have a fitted effect of over 50% in size
How it was run: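 Luminescent reporter read-out (ONE-Glo) from NTP's ERR cell line after 18 h treatment at 37 C with DMSO-dissolved Tox21 compounds; cells pre-plated 6 h beforehand at 2,000 per well.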

[12] = qHTS assay to identify small molecule agonists of the estrogen related receptor (ERR) signaling pathway from Tox21 library (AID 1224849; calls by dose curve; note: nearly all actives have a fitted effect of over 15% in size); conditions: ERR reporter cell line, ONE-Glo luciferase, 18 h
How it was run: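 Screening used an NTP-provided ERR luciferase cell line. Compounds in DMSO were added 6 h after seeding and left 18 h at 37 C before a 30 min ONE-Glo step and luminescence reading.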

[13] = qHTS RealTime-Glo MT Cell Viability Assay in HEK293 cells - 32 hour (AID 1224868); note: nearly all actives have a fitted effect of over 50% in size; note: potency is the fitted concentration of half-maximal effect; for activity change, negative = cytotoxic: top concentration of the series differs between compounds
How it was run: (§1)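 HEK293 cells were seeded at 600 cells/well together with NanoLuc luciferase and cell-permeant prosubstrate, preincubated 5 h at 37 C/5% CO2, then given compound in DMSO by pintool. Luminescence from viable-cell prosubstrate reduction was read repeatedly over 40 h.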

[14] = A CellTox Green Cytotoxicity Assay to monitor cytotoxicity in HEK293 cells - 0 hour (AID 1224869); note: nearly all actives have a fitted effect of over 50% in size
How it was run: (§2)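 Fluorescence intensity, read at 0, 8, 16, 24, 32 and 40 h of compound treatment, reflected dye binding to DNA of dead HEK293 cells; compounds (23 nL, DMSO) were added 5 h after plating cells with reagent.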

[15] = qHTS RealTime-Glo MT Cell Viability Assay in HepG2 cells - 40 hour (AID 1224870); note: nearly all actives have a fitted effect of over 50% in size
How it was run: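 HepG2 cells (600/well) mixed with RealTime-Glo MT reagent, settled 5 h at 37 C/5% CO2 before compound addition. Nonlytic NanoLuc luminescence from viable-cell prosubstrate reduction read repeatedly during 40 h treatment at 37 C.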

[16] = qHTS RealTime-Glo MT Cell Viability Assay in HEK293 cells - 16 hour (AID 1224872); note: nearly all actives have a fitted effect of over 50% in size; note: potency is the fitted concentration of half-maximal effect; for activity change, negative = cytotoxicity: top concentration of the series differs between compounds
How it was run: as §1

[17] = qHTS assay to identify small molecule agonists of the estrogen related receptor signaling pathway with the pleiotropic PPARgamma coactivator (PGC) from Tox21 10K library (AID 1224842); note: nearly all actives have a fitted effect of over 15% in size
How it was run: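 PGC/ERR reporter cell line, 2,000 cells per well, incubated 6 h at 37 C before 23 nL compound in DMSO was added. After 18 h at 37 C, One-Glo luminescence read following 30 min at room temperature.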

[18] = qHTS assay to identify small molecule agonists of H2AX (AID 1224845; active = well fitted activation curve with a large enough effect in the signal ratio in the repeat runs, not every such curve was filed as active; the % refers to the signal ratio)
How it was run: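 Wild-type CHO-K1 cells, plated overnight, exposed 3hr at 37C to 15 concentrations (0.76% DMSO final). Lysed, then HTRF anti-pH2AX (S139) cryptate and anti-H2AX-d2 antibodies, 24 hr room temperature; 665/620 nm emission read.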

[19] = qHTS RealTime-Glo MT Cell Viability Assay in HepG2 cells - 24 hour (AID 1224867); note: nearly all actives have a fitted effect of over 50% in size
How it was run: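 HepG2 cells were seeded at 600 cells/well together with NanoLuc luciferase and a cell-permeant prosubstrate, preincubated 5 h at 37 C/5% CO2, then pin-dosed with compounds in DMSO. Nonlytic luminescence from viable cells was read at each time point.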

[20] = A CellTox Green Cytotoxicity Assay to monitor cytotoxicity in HEK293 cells - 40 hour (AID 1224871); note: nearly all actives have a fitted effect of over 45% in size; note: potency is the fitted concentration of half-maximal effect
How it was run: as §2
% is set by controls: 0 for no effect and ±100 for the full control effect.

Thyrotropin receptor (Homo sapiens), sequence (P16473 whole entry, looked up): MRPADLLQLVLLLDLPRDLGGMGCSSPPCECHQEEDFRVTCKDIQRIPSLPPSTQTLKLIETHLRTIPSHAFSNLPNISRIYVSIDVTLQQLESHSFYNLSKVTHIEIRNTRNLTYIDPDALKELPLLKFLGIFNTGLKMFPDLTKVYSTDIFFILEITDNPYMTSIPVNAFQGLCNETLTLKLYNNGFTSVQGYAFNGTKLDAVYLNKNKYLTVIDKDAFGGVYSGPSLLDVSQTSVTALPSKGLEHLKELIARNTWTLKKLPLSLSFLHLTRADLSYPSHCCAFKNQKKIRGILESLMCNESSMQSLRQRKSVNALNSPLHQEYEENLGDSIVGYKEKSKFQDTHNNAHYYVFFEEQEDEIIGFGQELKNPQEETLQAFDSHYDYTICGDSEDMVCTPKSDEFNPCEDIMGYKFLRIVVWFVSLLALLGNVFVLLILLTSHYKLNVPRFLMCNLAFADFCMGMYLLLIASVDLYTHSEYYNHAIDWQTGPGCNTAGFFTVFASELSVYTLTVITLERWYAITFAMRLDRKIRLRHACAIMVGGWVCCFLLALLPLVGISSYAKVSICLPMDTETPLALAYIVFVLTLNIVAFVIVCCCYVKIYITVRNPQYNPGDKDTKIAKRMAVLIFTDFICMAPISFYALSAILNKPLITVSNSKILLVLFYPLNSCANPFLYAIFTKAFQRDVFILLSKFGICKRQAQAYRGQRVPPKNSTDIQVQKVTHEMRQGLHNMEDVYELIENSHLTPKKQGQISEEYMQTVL
Nuclear receptor subfamily 1 group I member 3 (Homo sapiens), sequence (Q14994 whole entry, looked up): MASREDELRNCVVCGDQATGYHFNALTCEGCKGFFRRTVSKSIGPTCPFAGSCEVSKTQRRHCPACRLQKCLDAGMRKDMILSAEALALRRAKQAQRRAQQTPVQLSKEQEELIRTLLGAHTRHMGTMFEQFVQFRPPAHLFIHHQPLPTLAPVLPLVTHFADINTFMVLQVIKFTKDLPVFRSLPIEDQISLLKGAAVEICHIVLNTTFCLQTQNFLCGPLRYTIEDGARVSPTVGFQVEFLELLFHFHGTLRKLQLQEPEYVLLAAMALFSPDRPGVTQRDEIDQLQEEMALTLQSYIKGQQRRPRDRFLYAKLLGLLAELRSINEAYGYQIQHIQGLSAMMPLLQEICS

C=C(C)C(=O)OCCCCCCCCCC
inactive: Potency [1] | Potency [2] | Potency [3] | Potency [4] | Potency [5] | Potency [6] | Potency [7] | Potency [8] | Potency [9] | Potency [10] | Potency [11] | activity change, positive = activation ([12]; at 92.4 µM (top of the series)) 2.01% | Potency [13] | Potency [14] | Potency [15] | Potency [16]

CCN(CCN)c1cccc(C)c1
inactive: Potency [1] | Potency [2] | Potency [3] | Potency [4] | Potency [5] | Potency [6] | Potency [17] | Potency [7] | Potency [8] | Potency [18] | Potency [9] | Potency [10] | activity change, positive = activation ([12]; at 92.4 µM (top of the series)) -29% and -22.9% | Potency [19] | Potency [13] | Potency [14] | Potency [15] | Potency [20] | Potency [16]

CC1(C)CCC[C@]2(C)[C@H]3CCO[C@]3(C)CC[C@@H]12
inactive: Potency [1] | Potency [2] | Potency [3] | Potency [4] | Potency [5] | Potency [6] | Potency [7] | Potency [18] | Potency [10] | Potency [11] | activity change, positive = activation ([12]; at 92.4 µM (top of the series)) 5.7% | Potency [19] | Potency [13] | Potency [15] | Potency [16]

C1CCC(SSC2CCCCC2)CC1
inactive: Potency [1] | Potency [2] | Potency [3] | Potency [4] | Potency [5] | Potency [6] | Potency [17] | Potency [7] | Potency [8] | Potency [18] | Potency [9] | Potency [10] | Potency [11] | activity change, positive = activation ([12]; at 92.4 µM (top of the series)) 5.57% | Potency [19] | Potency [13] | Potency [14] | Potency [15] | Potency [20]

CCCCCCC1CCCC(=O)O1 (stereo not given)
inactive: Potency [1] | Potency [2] | Potency [3] | Potency [4] | Potency [5] | Potency [6] | Potency [17] | Potency [7] | Potency [8] | Potency [18] | Potency [9] | Potency [10] | Potency [11] | activity change, positive = activation ([12]; at 92.4 µM (top of the series)) 0.936% | Potency [19] | Potency [13] | Potency [14] | Potency [15] | Potency [20] | Potency [16]

C=CC(C)(CCC=C(C)C)OC=O (stereo not given)
inactive: Potency [1] | Potency [2] | Potency [3] | Potency [4] | Potency [5] | Potency [6] | Potency [17] | Potency [7] | Potency [8] | Potency [18] | Potency [9] | Potency [10] | Potency [11] | activity change, positive = activation ([12]; at 92.4 µM (top of the series)) 1.64% | Potency [19] | Potency [13] | Potency [14] | Potency [15] | Potency [20] | Potency [16]

CCCCCCCC/C=C\CCCCCCCCN
inactive: Potency [1] | Potency [2] | Potency [3] | Potency [4] | Potency [5] | Potency [6] | Potency [17] | Potency [7] | Potency [8] | Potency [18] | Potency [9] | Potency [10] | Potency [11] | activity change, positive = activation ([12]; at 42.5 µM (top of the series)) -2.95% | Potency [14]
active: Potency [13] 23.9 µM | Potency [20] 23.9 µM | Potency [16] 21.3 µM

CCCCCCCC
inactive: Potency [1] | Potency [2] | Potency [3] | Potency [4] | Potency [5] | Potency [17] | Potency [7] | Potency [8] | Potency [18] | Potency [9] | Potency [10] | Potency [11] | activity change, positive = activation ([12]; at 92.4 µM (top of the series)) 4.82% | Potency [19] | Potency [13] | Potency [14] | Potency [15] | Potency [20] | Potency [16]

CN(C)Cc1ccccc1O
inactive: Potency [1] | Potency [2] | Potency [3] | Potency [4] | Potency [5] | Potency [6] | Potency [17] | Potency [7] | Potency [8] | Potency [18] | Potency [9] | Potency [11] | activity change, positive = activation ([12]; at 92.4 µM (top of the series)) 0.52% | Potency [19] | Potency [13] | Potency [14] | Potency [20] | Potency [16]

CC(=O)OCC=C(C)C
inactive: Potency [1] | Potency [2] | Potency [3] | Potency [4] | Potency [5] | Potency [7] | Potency [8] | Potency [18] | Potency [9] | Potency [10] | Potency [19] | Potency [13] | Potency [14] | Potency [15] | Potency [20] | Potency [16]

Cc1ccc(N/N=c2\c(=O)cc/c(=N\Nc3ccc(S(=O)(=O)O)cc3)c2=O)c(C)c1
inactive: Potency [3] | Potency [4] | Potency [17] | Potency [7] | Potency [8] | Potency [9] | Potency [11] | activity change, positive = activation ([12]; at 92.4 µM (top of the series)) -2.81% | Potency [13] | Potency [14] | Potency [15] | Potency [20] | Potency [16]
active: Potency [1] 30.6 µM | Potency [2] 48.6 µM | Potency [5] 30.6 µM

CC(C)Cn1cnc2c(N)nc3ccccc3c21
inactive: viability change, negative = cytotoxic [1] -20.4% [at 19 µM] | activity change, negative = cytotoxicity [2] -10.6% [at 19 µM] | activity, negative = inhibition [3] 27.4% [at 19 µM] | activation [4] 6.88% [at 19 µM] | viability change, negative = cytotoxic [5] 16.3% [at 19 µM] | activity, negative = inhibition [6] 23.8% [at 19 µM] | activation [17] 6.35% [at 19 µM] | activation [7] 14.2% [at 19 µM] | activity change, negative = cytotoxicity [8] 18.6% [at 15.8 µM] | activation (H2AX phosphorylation) [18] -2.05% [at 31.6 µM] | activation [9] 0.447% [at 15.8 µM] | activity change, negative = cytotoxicity [10] 1.2% [at 31.6 µM] | activity, negative = inhibition [11] -22% [at 19 µM] | activity change, positive = activation ([12]; at 19 µM (top of the series)) -11.2% | activity change, negative = cytotoxicity [19] 0.631% [at 15.8 µM] | cytotoxicity [14] 4.66% [at 15.8 µM] | activity change, negative = cytotoxic [15] 1.75% [at 15.8 µM] | cytotoxicity increase [20] 1.7% [at 15.8 µM]

CCCNCCC
inactive: Potency [1] | Potency [2] | Potency [3] | Potency [4] | Potency [5] | Potency [7] | Potency [8] | Potency [18] | Potency [9] | Potency [10] | Potency [19] | Potency [13] | Potency [14] | Potency [15] | Potency [20] | Potency [16]
